DT40 TDP1 no CPT – qHTS for Inhibitors of human tyrosyl-DNA phosphodiesterase 1 (TDP1): qHTS in cells in absence of CPT | DT40 Tdp1-/- hTDP1 cells, no CPT, ATP luminescence, 48 h | Potency, µM (titrated, usually from 46.2 µM), for inactives: at the highest dose activity change, negative = growth inhibition, hits mostly inhibitors | 420,000 tested, 15% active; note: potency is the fitted concentration of half-maximal effect; nearly all actives have a fitted effect of over 55% in size
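Cells were dispensed at 400 per well, compounds added by pin tool, plates incubated ≥48 hr at 37 °C, then CellTiter-Glo added for 30 min at room temperature before luminescence reading. Line: DT40 Tdp1-/- complemented with hTDP1; camptothecin omitted.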
HT1080-NT tox – kills 2HG-producing HT-1080-NT fibrosarcoma cells; HT-1080-NT fibrosarcoma viability, CellTiter-Glo ATP luminescence, 48 h; Potency, µM (titrated, usually from 46.1 µM), without a hit: at the top dose activity, negative = less viability, actives largely listed as cytotoxic; 360,000 tested, 1.6% active;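 note: NT is the 2HG producing partner of a matched IDH1 knockdown line; potency is the fitted concentration of half-maximal effect; 0% = DMSO-treated cells and -100% = media-only wells without cells; nearly all actives have a fitted effect of over 55% in size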
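Fibrosarcoma NT cells, 750 per well in 5% FBS RPMI, were exposed to compound for 48 hours. Viability: CellTiter-Glo luminescence.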
DT40 TDP1 CPT – growth inhibition of DT40 Tdp1-/-;hTDP1 cells with camptothecin (screen for TDP1 inhibitors) | AID 686979 | Potency, µM (doses to about 46.2 µM), for the others: at the top dose activity change, negative = growth inhibition, hits mostly inhibitors | 420,000 tested, 12% active | chicken DT40 Tdp1-/-;hTDP1 cells + 20 nM CPT, ATP luminescence, 48 h; note: potency is the fitted concentration of half-maximal effect; nearly all actives have a fitted effect of over 55% in size
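Cell growth measured by CellTiter-Glo luminescence after a minimum 48 h, 37 C compound exposure with 20 nM CPT in Tdp1-knockout DT40 cells stably expressing hTDP1, seeded 400/well; qHTS titration format.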
IL-1B inflam inh – inhibitors of inflammasome signaling (IL-1 beta secretion); THP-1 LPS/ATP IL-1B secretion, AlphaLISA, 16 h; active compounds read low; activity change, % at 57.5 µM; 360,000 tested, 4.7% active; in the data active = activity change below about -50%; inconclusive = mostly about -30% to -49%
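Secreted IL-1B measured by AlphaLISA bead assay after 16 h compound exposure of THP-1 cells; compounds (final up to 57.5 uM) added 1 h before LPS (250 ng/mL) and ATP (1.25 mM) stimulation; lower signal means less secretion.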
HT1080 IDH1KD tx – toxicity to HT-1080 IDH1 knockdown cells (counter line); HT-1080 IDH1 knockdown viability, ATP luminescence, 48 h; Potency, µM (titrated, usually from 46.1 µM), for the others: at the highest dose activity, negative = toxicity, actives largely listed as cytotoxic; 360,000 tested, 2% active;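 note: potency is the fitted concentration of half-maximal effect; 0% = DMSO wells and -100% = cell-free medium wells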
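HT-1080-IDH1KD cells (IDH1 knocked down), 750/well in RPMI with 5% FBS, treated with compound 48 h at 37 degrees C. Viability by CellTiter-Glo luminescence, normalised to DMSO and no-cell wells; concentration-response curves classed.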
The depositor's hits bear a star; ? = inconclusive; nt = no result given. This is a sample that favours compounds with a hit; in the whole collection about 19% have one here. Unless noted, calls come from the whole dose curve; as a rule, active = well fitted curve in the direction sought with a large enough effect; inconclusive = small, poorly fitted or top-dose-only effect, or another doubt; inactive = no such curve, though single readings can be large; an effect the other way counts as inactive or inconclusive. Unless noted, % is set by controls: 0 for no effect and ±100 for the full control effect.

SMILES	DT40 TDP1 no CPT	HT1080-NT tox	DT40 TDP1 CPT	IL-1B inflam inh	HT1080 IDH1KD tx
CC(=O)c1ccc(NC(=O)NNS(=O)(=O)c2ccc([N+](=O)[O-])cc2)cc1	19.3%	-1.2%	18.4%	-14.7	2.5%
COc1ccc(NC(=O)Cn2nnnc2-c2ccccc2F)c(C)c1	-1.3%	nt	-6.2%	nt	nt
O=[N+]([O-])c1ccc(-c2ccc(/C=N/Nc3nc(NCc4ccccc4)nc(N4CCOCC4)n3)o2)cc1	16.4µM*	18.4µM*	9.2µM*	-91.5*	16.4µM*
CCOC(=O)c1c(NC(=O)COC(=O)C2CC2C)sc(C)c1C (stereo not given)	?	-14.4%	?	-8.5	-23.5%
CC(=O)N1CCC(N(C(=O)Nc2ccc(C)c(C)c2)C2CCCC2)CC1	-15.0%	-1.7%	-15.1%	5.8	-15.6%
Fc1ccc2cnc(-c3ccccc3)c(-c3ccc(C(F)(F)F)cc3)c2c1	18.4µM*	-11.6%	?	34.0	-26.0%
CCC(C)(C)NC(=O)C(c1sccc1C)N(Cc1ccco1)C(=O)c1csnn1 (stereo not given)	16.4µM*	1.9%	16.4µM*	-11.2	-2.1%
COc1ccccc1OCCC(=O)OCC(=O)c1[nH]c(C)c(C(C)=O)c1C	?	-1.8%	?	-8.6	-11.4%
CCOC(=O)c1ccc(OC)c(OC)c1Cl	-9.5%	-1.1%	6.3%	-1.2	16.8%
O=C(c1cc(-c2ccc(Br)cc2)n[nH]1)N1CCN(S(=O)(=O)c2ccc(Br)s2)CC1	23.1µM*	nt	20.6µM*	nt	nt
CCN(CC)CC(O)COC(c1ccccc1)c1ccccc1 (stereo not given)	14.3%	1.7%	-29.1%	?	3.3%
Cc1ccc2cc(C#N)c(N3CCN(C)CC3)nc2c1	-11.2%	-1.7%	-4.8%	-9.4	0.3%
Cc1cc(=O)oc2c(C(=O)/C=C/c3ccccc3)c(O)ccc12	?	0.0%	4.1%	9.6	3.2%
COCCn1c(-c2ccc(OC)cc2)c(-c2ccc(OC)cc2)oc1=O	-26.4%	-1.3%	?	?	3.1%
C=CCn1c(NS(=O)(=O)c2ccccc2)c(S(=O)(=O)c2ccc(C)cc2)c2nc3ccccc3nc21	?	5.4%	?	-84.3*	17.1%
CCc1ccccc1NC(=O)C(CCSC)NS(=O)(=O)c1ccc2c(c1)oc(=O)n2C (stereo not given)	-10.9%	nt	24.1%	nt	nt
CCc1nc(SCc2ccc(OCC(C)C)cc2)n[nH]1	?	-27.9%	4.61µM*	-20.1	?
O=C(NCc1ccccn1)c1cc(Cl)ccc1OCc1ccccc1	?	-9.1%	?	-53.3*	-18.6%
CCOC(=O)N1CCc2c(sc3c2C(=O)NC(c2ccc(N(C)C)cc2)N3)C1 (stereo not given)	3.66µM*	nt	2.31µM*	nt	nt
CC(=O)Nc1ccc(NC(=O)C(C)OC(=O)c2cccc(S(=O)(=O)N3CCCCCC3)c2)cc1 (stereo not given)	?	3.8%	-24.3%	?	8.8%
COCCCN1C(=O)C(CC(=O)NCC2CCCCC2)CC(C(=O)N2CCOCC2)=C1C (stereo not given)	4.0%	2.4%	3.2%	-1.7	1.3%
CC1CC(C)CN(c2nc(N(C)c3ccccc3)nc(N)c2[N+](=O)[O-])C1 (stereo not given)	13µM*	-19.9%	?	50.5	-25.2%
Cc1c(C(=O)NCc2ccc(Cl)c(Cl)c2)sc(=O)n1Cc1ccc(C(=O)N(C)C)cc1	10.3µM*	-23.5%	14.6µM*	?	-23.5%
CCOC(=O)N1CCN(C(=O)CN(c2ccccc2)S(C)(=O)=O)CC1	-5.1%	13.7%	10.1%	4.2	?
O=C(c1cc2ccccc2o1)N1CCN(CCOc2ccccc2)CC1	?	-1.1%	?	-11.3	-9.2%
SMILES	DT40 TDP1 no CPT	HT1080-NT tox	DT40 TDP1 CPT	IL-1B inflam inh	HT1080 IDH1KD tx
O=S1(=O)[C@H]2C[C@@H]3C=C[C@]2(CN1Cc1ccc(C(F)(F)F)cc1)O3	-1.1%	11.0%	-22.5%	-2.1	7.6%
CCOc1ccc(S(=O)(=O)N2CCC(C(=O)Nc3ccc(C)c(S(=O)(=O)N4CCOCC4)c3)CC2)cc1	?	-9.0%	?	2.8	-12.4%
CN(C(=S)NC(=O)/C=C/c1ccc(F)cc1)C1CCCCC1	-22.7%	?	23.4%	-66.3*	15.0%
O=S(=O)(Nc1ccc2c(c1)nc1n2CCOC1)c1ccc(Cl)cc1	13µM*	5.0%	?	23.9	-0.2%
Cc1ccc(Cc2c(-c3ccc(Cl)cc3)nc3c(Cl)cc(C(F)(F)F)cn23)cc1	18.4µM*	15.3%	?	3.5	13.1%
O=C(CN1CCN(Cc2ccccc2)CC1)N1CCCc2c1c(=O)oc1ccc(O)cc21	?	?	23.1µM*	35.8	?
O=[N+]([O-])c1ccc2cn(C3OC(CO)C(O)C3O)nc2c1 (stereo not given)	?	-24.5%	?	-2.4	-23.2%
CCc1ccc(C(O)c2ncc(-c3ccc(C)cc3)[nH]2)cc1 (stereo not given)	?	-13.7%	?	-22.9	-18.7%
Cc1ccc(S(=O)(=O)CCC(=O)N2CCN(c3nc4c(C)c(Cl)ccc4s3)CC2)cc1	3.26µM*	nt	2.59µM*	nt	nt
Cc1ccc(S(=O)(=O)NC(CC(C)C)C(=O)N2CCN(C/C=C/c3ccccc3)CC2)cc1 (stereo not given)	16.4µM*	-12.0%	16.4µM*	-16.1	-0.6%
COC(=O)c1c(-c2c(Cl)cccc2Cl)noc1NC(=O)NN1CCCCC1	16.4µM*	?	?	nt	?
O=C1C(F)=CC(COC(c2ccccc2)(c2ccccc2)c2ccccc2)OC1n1cc(F)c(=O)[nH]c1=O (stereo not given)	1.46µM*	?	1.64µM*	-101.3*	20.6µM*
CCc1ccc(Cn2c(CNS(=O)(=O)c3ccc4c(c3)CCCC4)nc3cccnc32)cc1	16.4µM*	nt	?	nt	nt
CCc1ccc2oc(=O)cc(CN3CCCCC3)c2c1	7.3%	12.6%	-25.9%	17.6	7.4%
Cc1ccccc1Cn1nnc2c1C(=O)c1ccccc1C2=O	6.51µM*	-9.0%	8.2µM*	0.0	23.1µM*
COC(=O)[C@@]12C[C@@H](CC(=O)N3CCN(C(=O)C4CC4)CC3)C(=O)N(Cc3ccccc3)C1=CCC(C)(C)C2	?	18.6%	?	-5.1	0.4%
Cc1ccc(Cl)cc1N1CCN(CCCNc2ncnc3onc(-c4ccc(F)cc4)c23)CC1	18.4µM*	nt	14.6µM*	nt	nt
O=C1ON=C(c2ccc(Cl)cc2)/C1=C/c1ccc(O)cc1	11.6µM*	?	7.31µM*	-102.0*	?

From PubChem BioAssay
